Screens from PubChem BioAssay.
ULK1 inh – blocks human autophagy kinase ULK1; O75385; AlphaScreen Atg13 phosphorylation by ULK1, luminescence; inhibition, % at 5.96 µM; 30,000 compounds, 1.9% hits; in the data active = inhibition above about 43%
ASK1 inh – inhibitors of human ASK1 kinase; Q99683; AID 1159602; 22,000 compounds, 0.99% hits; AlphaScreen MKK6 phosphorylation by ASK1, luminescence; inhibition, % at 7.44 µM; in the data active = inhibition above about 35%
Target sequence (Q99683 whole entry, looked up): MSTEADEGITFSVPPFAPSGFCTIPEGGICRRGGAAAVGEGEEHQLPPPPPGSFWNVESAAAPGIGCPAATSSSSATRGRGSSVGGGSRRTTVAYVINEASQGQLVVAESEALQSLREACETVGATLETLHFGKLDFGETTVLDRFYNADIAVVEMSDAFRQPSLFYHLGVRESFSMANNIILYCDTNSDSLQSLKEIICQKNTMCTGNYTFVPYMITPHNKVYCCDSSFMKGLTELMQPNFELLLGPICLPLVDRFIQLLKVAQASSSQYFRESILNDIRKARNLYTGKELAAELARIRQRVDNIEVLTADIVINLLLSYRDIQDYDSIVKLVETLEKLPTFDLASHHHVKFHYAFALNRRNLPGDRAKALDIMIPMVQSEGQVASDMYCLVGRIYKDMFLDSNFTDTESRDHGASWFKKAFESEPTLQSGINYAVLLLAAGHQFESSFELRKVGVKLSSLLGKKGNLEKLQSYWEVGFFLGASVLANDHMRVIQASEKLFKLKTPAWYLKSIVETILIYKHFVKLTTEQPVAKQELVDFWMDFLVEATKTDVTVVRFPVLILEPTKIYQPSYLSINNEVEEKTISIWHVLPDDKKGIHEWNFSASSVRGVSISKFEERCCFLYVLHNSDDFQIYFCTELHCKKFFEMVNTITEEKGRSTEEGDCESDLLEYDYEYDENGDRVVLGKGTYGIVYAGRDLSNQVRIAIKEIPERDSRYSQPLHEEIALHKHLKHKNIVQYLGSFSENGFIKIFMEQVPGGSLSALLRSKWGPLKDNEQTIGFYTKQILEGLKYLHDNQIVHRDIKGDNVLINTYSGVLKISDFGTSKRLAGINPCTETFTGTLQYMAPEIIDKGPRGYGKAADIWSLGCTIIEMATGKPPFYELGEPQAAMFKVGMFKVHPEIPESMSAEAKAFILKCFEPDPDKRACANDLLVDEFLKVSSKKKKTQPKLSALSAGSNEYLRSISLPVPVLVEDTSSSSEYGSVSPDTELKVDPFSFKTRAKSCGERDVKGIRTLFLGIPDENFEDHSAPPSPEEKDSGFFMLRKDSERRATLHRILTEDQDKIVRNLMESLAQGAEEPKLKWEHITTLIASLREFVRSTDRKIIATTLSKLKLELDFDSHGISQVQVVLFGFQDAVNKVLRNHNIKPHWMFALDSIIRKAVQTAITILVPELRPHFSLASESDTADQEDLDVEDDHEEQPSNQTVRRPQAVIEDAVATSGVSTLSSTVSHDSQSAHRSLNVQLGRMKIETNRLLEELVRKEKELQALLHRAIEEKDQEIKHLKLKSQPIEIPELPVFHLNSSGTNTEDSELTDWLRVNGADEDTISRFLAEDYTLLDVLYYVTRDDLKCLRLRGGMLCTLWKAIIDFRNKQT
Numbers stand for hits; - = inactive; . = no result given. A selection: hits, their analogues and other compounds. The true share with any hit is near 2.5%.

SMILES	ULK1 inh	ASK1 inh
Cc1noc(C)c1-c1nc(NCCCN2CCCC2=O)c2ncn(-c3ccsc3)c2n1	-	-
Cc1noc(C)c1-c1nccc(NCCN(C(C)C)C(C)C)n1	-	-
COc1cc2nc(Nc3ccccc3)nc(Nc3ccc(NC(C)=O)cc3)c2cc1OC	-	-
CNC(=O)c1ccccc1Nc1cc(NC(=O)Cc2cccc(F)c2)ncc1C(F)(F)F	54.8	-
CNC(=O)c1ccccc1Nc1cc(Nc2ccc(-c3cncnc3)cc2)ncc1C(F)(F)F	69.9	-
Cc1cnc(CNc2cc(-c3ccc(F)cc3)nc(-c3ccncc3)n2)nc1	-	.
c1cc(Nc2nccc(Nc3ccc(N4CCOCC4)cc3)n2)ncn1	78.5	-
CC(=O)Nc1ccc(NC(=O)Cc2cn(-c3ccc(NCCCN4CCCC4=O)nn3)c3ccccc23)cc1	44	-
COc1cc(Nc2nc(NC3CCC(O)CC3)nc3c2ncn3CCN2CCCC2=O)cc(OC)c1OC (centres undefined)	-	-
Clc1nc(Nc2ccc(N3CCOCC3)cc2)c2[nH]cnc2n1	-	-
O=C(NCCN1CCOCC1)c1cccc(Nc2ccc3ncccc3c2)n1	-	-
CC(=O)O[C@@H]1CC[C@@]2(C)C(=CC[C@@H]3[C@H]4CC=C(C(C)=O)[C@]4(C)CC[C@@H]32)C1	-	.
COc1cc2nc(N3CCOCC3)nc(Nc3ccc(N4CCOCC4)cc3)c2cc1OC	-	-
Cc1ccc(-c2ncn(-c3ccc(Nc4ncc5ccc(-c6cnn(C)c6)nc5n4)cc3)n2)cn1	-	-
CC(=O)Nc1ccc(Nc2nc(NC3CCC(O)CC3)nc3c2ncn3C(C)C)cc1 (centres undefined)	62	-
Cn1cc(-c2cccc3cnc(Nc4ccc(-n5cnc(N6CCOCC6)n5)cc4)nc23)cn1	-	-
C=CCN1CCN(c2c(NC(=O)c3ccc(Br)o3)cccc2-c2cc(Cl)ccc2Cl)CC1	-	-
OCCNc1nc(NCCN2CCOCC2)nc2c1ncn2Cc1ccc(C(F)(F)F)cc1	-	-
Cn1nccc1Nc1cc(C(=O)Nc2ccc(N3CCOCC3)cc2)ccn1	-	-
Cc1cc2c(C(C)C)c(O)c(O)c(C=O)c2c(O)c1-c1c(C)cc2c(C(C)C)c(O)c(O)c(C=O)c2c1O	57	.
Cc1cc(NCCOc2ccccc2)nc(Nc2cccnc2)n1	-	-
O=C(Cc1cn(-c2ccc(NCCCN3CCCC3=O)nn2)c2ccccc12)Nc1ccc(Oc2ccccc2)cc1	-	-
Cc1cncc2cccc(NC3CCCN(C(=O)C(O)c4ccc(Cl)cc4)C3)c12 (centres undefined)	-	-
O=C(Nc1ccc2c(c1)OCO2)c1ccnc(Nc2ccc(N3CCOCC3)cc2)c1	-	-
O=C(Nc1ccc(N2CCOCC2)cc1)c1cncc(Nc2ccncc2)c1	65.8	-
SMILES	ULK1 inh	ASK1 inh
O=C(Nc1ccc2cn[nH]c2c1)c1ccc(OCC(O)c2ccc(Br)cc2)cc1 (centres undefined)	-	-
CNC(=O)c1cncnc1Nc1cc(NC(=O)Cc2ccc(OC)cc2)ncc1C(F)(F)F	-	-
CSc1nc(-c2ccc(Br)cc2)c(C#N)c(=O)n1C	-	.
CCCCc1nnc(-c2cc3ccccc3n2Cc2cccnc2)o1	-	.
O=C(NCCCN1CCCC1=O)c1cc(NCCN2CCOCC2)nc2ccccc12	-	-
Nc1cccc(-c2nc(NCc3cccnc3)c3[nH]cnc3n2)c1	68.9	-
CN(C)C(=O)c1ccc(Nc2ccc3[nH]ncc3c2)nc1	-	-
CC(C)c1nc2c(-c3cnn(C)c3)cccc2c(=O)[nH]1	-	-
O=C(NCCN1CCOCC1)c1cccc(-n2ncc3cc(Nc4ccccc4)c(N4CCOCC4)cc32)c1	65	-
O=C(NCc1ccccc1)c1ccc2cncc(-c3ccccc3)c2n1	73.6	.
Cn1cc(-c2nc(Nc3ccc(-n4cnc(N5CCC(O)CC5)n4)cc3)ncc2Cl)cn1	70.8	-
Cc1cc(NCc2cccnc2)nc(-c2ccc(N3CCOCC3)nc2)n1	-	-
CCOC(=O)c1c(-c2cnn(C)c2)ccc2cnc(Nc3ccc(-n4cnc(N5CCOCC5)n4)cc3)nc12	59.9	-
CN(C)c1cccc(Nc2nc(Nc3ccc(N4CCOCC4)cc3)c3ncn(Cc4ccc(C(F)(F)F)cc4)c3n2)c1	-	-
COc1cc(Nc2nc(NCCOc3ccccc3)c3[nH]cnc3n2)cc(OC)c1OC	77.8	-
NC(=O)c1ccccc1Nc1cc(NC(=O)Cc2ccc(F)c(F)c2)ncc1C(F)(F)F	-	-
Cc1cc(N)nc(-c2ccc(C(=O)NC3CC3)cc2)n1	56	-
Nc1cc(C2=C3C=C(Br)N=C3C(=O)NCC2)c(O)[nH]1	-	-
COc1ccc(-c2nc(Nc3ccc(Oc4ccccc4)cc3)c3ncn(-c4ccccc4)c3n2)cc1	-	-
c1cn(-c2ccc(Nc3nc(NC4CC4)c4[nH]cnc4n3)cc2)cn1	57	-
Cc1ccc(-c2ccc(Nc3ncc4ccc(-c5cnn(C)c5)c(Cl)c4n3)cc2)cn1	43.8	-
CCCNc1nc(N2CCOCC2)nc2c1ncn2C(C)C	-	-
NCc1ccc(Nc2nccc(-c3ccccc3)n2)cc1	-	-
CC(=O)N1CCN(CCNC(=O)c2cccc(-n3ncc4cc(Nc5cccc(C)c5Cl)ccc43)c2)CC1	-	-
O=C(Cc1cn(-c2ccc(NCCCN3CCCC3=O)nn2)c2ccccc12)Nc1ccc(N2CCOCC2)cc1	47	-
SMILES	ULK1 inh	ASK1 inh
Cn1cc(-c2ccc3cnc(Nc4ccc(-n5ccnc5)cc4)nc3c2)cn1	88	-
Cc1ncn(-c2ccc(Nc3ncc4ccnc(-c5cnn(C)c5)c4n3)cc2)n1	-	-
Cn1cc(-c2nc(Nc3ccc(-n4cnc(N5CCOCC5)n4)cc3)ncc2F)cn1	-	-
c1ccc(Nc2nc(NC3CC3)c3[nH]cnc3n2)nc1	-	-
Cc1ccc(-c2ncn(-c3ccc(Nc4ncc(Cl)c(-c5cnn(C)c5)n4)cc3)n2)cn1	-	-
Cc1ccc(-c2ncn(-c3ccc(Nc4nccc(-c5ccc(Cl)nc5)n4)cc3)n2)cn1	-	-
CC(C)N(CCNc1nc(Cl)nc2c1ncn2C(C)C)C(C)C	-	-
COc1cc(Nc2nc(-c3cccc(C(C)=O)c3)ncc2C)cc(OC)c1OC	-	-
CNC(=O)c1ccccc1Nc1cc(Nc2ccccn2)ncc1C(F)(F)F	88.6	-
C=CCNc1cc(-c2ccncc2)nc(-c2ccncc2)n1	-	.
CNC(=O)c1ccccc1Nc1cc(Nc2ccc(F)cc2OC)ncc1C(F)(F)F	87	-
CC(=O)Nc1ccc(NC(=O)C2CCN(c3ccc(Cl)nn3)CC2)cc1	-	-
O=C(NCc1ccccc1)c1cccc(-c2csc3ccccc23)n1	-	-
COc1ccc(CCNc2nc(Nc3ccc(C(F)(F)F)cc3)nc3c2ncn3Cc2ccc(C(F)(F)F)cc2)cc1	-	-
C=C(C)C/C=C/C(=C)C[C@@H](C)[C@H]1OC(=O)[C@@H](C)/C=C/C=C/[C@@H](O)[C@H](O)/C=C/CC[C@H]2CC[C@H](O2)[C@H]1O	-	-
FC(F)(F)c1cc(-c2ccnc(Nc3ccc(N4CCOCC4)nc3)n2)cc(N2CCOCC2)c1	-	-
CCCNc1ccnc(Nc2cccc(N(C)C)c2)n1	-	-
COc1cccc2cc(C(=O)Nc3sc4c(c3-c3nc5ccccc5s3)CCN(C)C4)oc12	-	.
COc1ccc2c(c1)C[C@H](C(=O)Nc1ccc(-c3cn[nH]c3)cc1N1CCN(C)CC1)NC2	-	-
CC(C)n1cnc2c(NCc3cccc(C(F)(F)F)c3)nc(-c3ccc(C(=O)NC4CC4)cc3)nc21	-	-
